The results in this text go back to article PMC5540273 (PLoS ONE, 2017).

Holding throughout (settings): concentration: 1 μM, replicates: in singlicate; n = 1
In assay [1] the test system is SBK1.
Assay [2] concerns SGK2.
Assay [3] concerns SGK3.
Assay [4] relates to SGK.
For assay [5], the system named is SIK2.
Assay [6] relates to SIK.
Assay [7] deals with SLK.
In assay [8] the test system is T1, SNARK.
T1 construct: gene NUAK2

The test system of assay [9] is SNRK.
Assay [10] concerns SRC.
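Note: KINOMEscan kinase panel screen.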

As for `Nc1nc(-c2ccccn2)c(-c2ccnc3ccccc23)s1` [GW548057], the “%Inh” value in [1] turned out to be 0%; in assay [2], 0%; in assay [3], 6%; in [4], 0%; in assay [5], 0%; in assay [6], 0%. The “%Inh” value in assay [7] worked out at 7%; in assay [8], 0%; in assay [9], 0%; in [10], 12%.

For `Cc1ccc(NC(=O)c2cccc(C#N)c2)cc1-c1ccc(C(=O)Nc2ccncc2)cc1` [GSK1398463], the “%Inh” value in [1] is 0%; in assay [2] it was 10%; in assay [3] it was 2%; in assay [4], 0%; in assay [5], 15%; in [6] it was 0%. Moreover, the “%Inh” value amounted to 0% in [7], 0% in assay [8], 17% in assay [9] and 26% in [10].

For `Cc1cc(N2CCC(NS(=O)(=O)c3ccc(F)cc3)CC2)nc(Nc2cccc(C#N)c2)n1.O=C(O)C(F)(F)F` [GSK1653537], the “%Inh” value in assay [1], in assay [2], in assay [3], in [4], in assay [5] and in assay [6] was 0% throughout. Moreover, the “%Inh” value in assay [7] is 13%; in assay [8] it was 0%; in assay [9], 0%; in assay [10], 5%.

On to `OCCOCCn1ccc2ncnc(Nc3ccc(Oc4cccc(Cl)c4)c(Cl)c3)c21`, for which the “%Inh” value in assay [1], in [2], in assay [3], in [4], in assay [5] and in assay [6] was 0% throughout. Also, the “%Inh” value in assay [7] is 39%; in assay [8], 0%; in [9], 0%; in assay [10] it was 0%.

In the case of `Clc1cc(Nc2ncnc3cc[nH]c23)ccc1OCc1ccccn1`, the “%Inh” value amounted to 41% in [1]; 24% in [2]; 28% in assay [3]; 31% in assay [4]; 8% in assay [5]; 16% in assay [6]. In addition, the “%Inh” value in assay [7] was found to be 21%; in assay [8] it was 27%; in assay [9], 26%; in [10], 15%.
